The values below come from paper PMC7862700, “An all-to-all approach to the identification of sequence-specific readers for epigenetic DNA modifications on cytosine”.

Holding throughout (test): DAPPL (digital affinity profiling via proximity ligation, sequencing); 10 mM Tris-HCl pH 7.5, 50 mM NaCl, 1 mM DTT, 4% glycerol, room temperature, 30 min; GST-TFs on glutathione beads, 16-mer random dsDNA library, 0.1% formaldehyde crosslink after washing; high values mean tight binding
Common to all, as to settings: protein: recombinant; tags: N-terminal GST; dsDNA, one strand shown

Assay [1] addresses T1, FLI1 (Homo sapiens, UniProt Q01543 1-452).
T1 sequence: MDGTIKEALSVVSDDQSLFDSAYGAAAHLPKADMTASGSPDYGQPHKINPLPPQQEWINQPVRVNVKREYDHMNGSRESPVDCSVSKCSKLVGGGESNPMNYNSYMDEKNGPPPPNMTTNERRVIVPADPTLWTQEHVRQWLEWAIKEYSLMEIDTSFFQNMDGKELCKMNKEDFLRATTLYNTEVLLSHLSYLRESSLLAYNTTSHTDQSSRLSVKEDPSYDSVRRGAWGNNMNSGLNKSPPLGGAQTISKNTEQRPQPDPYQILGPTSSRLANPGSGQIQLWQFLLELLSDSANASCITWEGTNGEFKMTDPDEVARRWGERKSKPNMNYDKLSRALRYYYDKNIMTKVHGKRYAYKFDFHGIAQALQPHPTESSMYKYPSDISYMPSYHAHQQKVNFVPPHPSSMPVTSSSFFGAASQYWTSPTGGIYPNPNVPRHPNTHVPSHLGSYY
An outline of the steps: (§1)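 Beads coated with glutathione captured GST-fused human transcription factors that had been expressed in yeast, and the factors were then given DNA barcodes and pooled with a tag-only sample. The pools were incubated with 200 nmole of a random double-stranded 16-mer DNA library in Tris/NaCl/DTT/glycerol buffer for 30 min at room temperature, washed, crosslinked with 0.1% formaldehyde and proximity-ligated with BsaI/T4 ligase at 37 °C for 1 h. PCR amplification and Illumina NextSeq500 sequencing came last. Binding signal is each hexamer's read frequency for a factor divided by its frequency for the tag-only sample.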

Assay [2] addresses T2, ELK1 (Homo sapiens, UniProt P19419 1-428).
T2 sequence: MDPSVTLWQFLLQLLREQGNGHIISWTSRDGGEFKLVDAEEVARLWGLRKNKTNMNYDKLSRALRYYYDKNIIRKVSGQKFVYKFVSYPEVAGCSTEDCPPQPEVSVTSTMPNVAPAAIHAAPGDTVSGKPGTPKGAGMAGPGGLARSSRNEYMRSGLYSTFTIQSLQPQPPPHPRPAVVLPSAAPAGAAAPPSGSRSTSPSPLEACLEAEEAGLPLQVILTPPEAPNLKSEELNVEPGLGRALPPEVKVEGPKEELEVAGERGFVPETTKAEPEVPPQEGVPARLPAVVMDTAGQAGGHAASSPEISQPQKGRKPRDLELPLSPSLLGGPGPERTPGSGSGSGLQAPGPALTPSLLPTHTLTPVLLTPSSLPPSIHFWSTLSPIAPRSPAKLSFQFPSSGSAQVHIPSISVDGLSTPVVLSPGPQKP
An outline of the steps:
as §1

The target in assay [3] is T3, GABPA (Homo sapiens, UniProt Q06546 1-454).
T3 sequence: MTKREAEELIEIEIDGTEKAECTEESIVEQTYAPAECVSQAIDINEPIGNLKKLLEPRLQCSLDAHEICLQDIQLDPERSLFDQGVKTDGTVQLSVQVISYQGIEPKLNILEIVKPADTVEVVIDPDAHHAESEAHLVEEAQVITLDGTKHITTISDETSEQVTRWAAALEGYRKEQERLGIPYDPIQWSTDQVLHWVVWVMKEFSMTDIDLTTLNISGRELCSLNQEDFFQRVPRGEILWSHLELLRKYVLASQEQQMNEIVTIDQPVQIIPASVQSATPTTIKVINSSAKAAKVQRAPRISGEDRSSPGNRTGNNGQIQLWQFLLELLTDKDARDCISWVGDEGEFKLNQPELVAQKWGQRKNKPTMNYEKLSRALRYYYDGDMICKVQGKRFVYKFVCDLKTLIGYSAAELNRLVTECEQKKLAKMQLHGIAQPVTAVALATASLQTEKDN
An outline of the steps:
as §1

Assay [4] concerns the target T4, ERG (Homo sapiens, UniProt P11308 1-479).
T4 sequence: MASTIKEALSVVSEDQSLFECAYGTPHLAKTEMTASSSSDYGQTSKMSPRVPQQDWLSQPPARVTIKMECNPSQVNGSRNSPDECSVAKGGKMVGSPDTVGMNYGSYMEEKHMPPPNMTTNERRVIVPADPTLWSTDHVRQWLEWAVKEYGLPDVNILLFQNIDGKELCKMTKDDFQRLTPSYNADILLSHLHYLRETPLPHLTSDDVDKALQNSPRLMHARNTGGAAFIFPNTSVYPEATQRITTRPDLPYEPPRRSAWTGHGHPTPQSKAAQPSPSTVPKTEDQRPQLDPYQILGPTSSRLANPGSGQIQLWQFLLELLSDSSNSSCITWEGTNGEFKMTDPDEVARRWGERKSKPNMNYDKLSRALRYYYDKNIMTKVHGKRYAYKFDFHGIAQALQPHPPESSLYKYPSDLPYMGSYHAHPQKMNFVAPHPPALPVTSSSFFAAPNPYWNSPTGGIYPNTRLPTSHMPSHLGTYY
An outline of the steps: as §1

Assay [5] addresses ELF1 (Homo sapiens, UniProt P32519 1-619). An outline of the steps: as §1
Assay [6] has as its target T5, EHF (Homo sapiens, UniProt Q9NZC4 1-300).
T5 sequence: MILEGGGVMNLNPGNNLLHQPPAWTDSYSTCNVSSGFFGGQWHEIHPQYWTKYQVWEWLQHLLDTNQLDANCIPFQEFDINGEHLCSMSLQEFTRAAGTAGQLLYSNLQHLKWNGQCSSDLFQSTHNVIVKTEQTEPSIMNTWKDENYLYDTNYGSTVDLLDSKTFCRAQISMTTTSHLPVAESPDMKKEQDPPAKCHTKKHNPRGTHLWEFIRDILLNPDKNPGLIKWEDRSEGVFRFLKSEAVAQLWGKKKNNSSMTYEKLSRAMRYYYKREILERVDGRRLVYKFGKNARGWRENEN
An outline of the steps: as §1

Assay [7] deals with SPI1 (Homo sapiens, UniProt P17947 1-270). An outline of the steps: as §1
The target in assay [8] is SPIB (Homo sapiens, UniProt Q01892 1-262). An outline of the steps: as §1
For assay [9], the target named is T6, ELK3 (Homo sapiens, UniProt P41970 1-407).
T6 sequence: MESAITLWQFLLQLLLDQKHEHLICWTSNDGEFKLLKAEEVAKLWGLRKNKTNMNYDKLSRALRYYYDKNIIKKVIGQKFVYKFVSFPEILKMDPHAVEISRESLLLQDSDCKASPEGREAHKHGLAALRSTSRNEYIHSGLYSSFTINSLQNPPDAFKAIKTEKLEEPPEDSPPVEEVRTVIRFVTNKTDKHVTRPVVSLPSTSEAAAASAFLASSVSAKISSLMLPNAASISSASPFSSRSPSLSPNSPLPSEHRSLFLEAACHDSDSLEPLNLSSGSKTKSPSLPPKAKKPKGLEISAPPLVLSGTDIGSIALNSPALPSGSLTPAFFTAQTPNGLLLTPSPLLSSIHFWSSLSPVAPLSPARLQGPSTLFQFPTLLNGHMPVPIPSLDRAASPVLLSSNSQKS
An outline of the steps:
as §1

Assay [10] deals with T7, FEV (Homo sapiens, UniProt Q99581 1-238).
T7 sequence: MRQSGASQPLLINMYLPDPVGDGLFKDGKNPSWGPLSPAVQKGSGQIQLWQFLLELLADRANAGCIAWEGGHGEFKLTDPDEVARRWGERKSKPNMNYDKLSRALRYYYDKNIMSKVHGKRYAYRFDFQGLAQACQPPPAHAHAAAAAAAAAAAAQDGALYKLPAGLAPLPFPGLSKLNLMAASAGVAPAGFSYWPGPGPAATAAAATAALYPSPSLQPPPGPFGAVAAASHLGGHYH
An outline of the steps: as §1

In assay [11] the target is ETV5 (Homo sapiens, UniProt P41161 1-510). An outline of the steps: as §1
Assay [12] has as its target T8, SPIC (Homo sapiens, UniProt Q8N5J4 1-248).
T8 sequence: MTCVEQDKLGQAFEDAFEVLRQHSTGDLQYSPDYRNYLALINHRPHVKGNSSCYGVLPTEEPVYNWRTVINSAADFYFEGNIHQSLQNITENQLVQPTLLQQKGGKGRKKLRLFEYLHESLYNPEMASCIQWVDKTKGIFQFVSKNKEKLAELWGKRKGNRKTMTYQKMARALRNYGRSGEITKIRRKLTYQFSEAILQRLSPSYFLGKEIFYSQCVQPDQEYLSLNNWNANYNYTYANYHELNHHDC
An outline of the steps: as §1

In assay [13] the target is ELF4 (Homo sapiens, UniProt Q99607 1-663). An outline of the steps: as §1
In assay [14] the target is ETV1 (Homo sapiens, UniProt P50549 1-477). An outline of the steps:
as §1

For assay [15], the target named is T9, ERF (Homo sapiens, UniProt P50548 1-548).
T9 sequence: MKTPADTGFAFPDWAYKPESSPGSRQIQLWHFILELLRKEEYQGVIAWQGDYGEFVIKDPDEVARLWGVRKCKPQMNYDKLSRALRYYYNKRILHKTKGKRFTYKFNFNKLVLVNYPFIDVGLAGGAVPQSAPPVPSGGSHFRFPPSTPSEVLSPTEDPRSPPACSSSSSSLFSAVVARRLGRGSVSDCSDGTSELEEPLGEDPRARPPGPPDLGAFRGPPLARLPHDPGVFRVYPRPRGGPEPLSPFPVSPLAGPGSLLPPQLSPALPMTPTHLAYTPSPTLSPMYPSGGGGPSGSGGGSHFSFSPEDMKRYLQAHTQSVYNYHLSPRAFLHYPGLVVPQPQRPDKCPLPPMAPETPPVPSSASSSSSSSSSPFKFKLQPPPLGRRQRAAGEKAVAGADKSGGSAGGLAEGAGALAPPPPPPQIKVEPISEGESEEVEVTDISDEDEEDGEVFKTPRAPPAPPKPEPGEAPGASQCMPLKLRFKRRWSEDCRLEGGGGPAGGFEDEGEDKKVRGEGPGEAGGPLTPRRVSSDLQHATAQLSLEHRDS
An outline of the steps:
as §1

The target of assay [16] is T10, ETV3L (Homo sapiens, UniProt Q6ZN32 1-361).
T10 sequence: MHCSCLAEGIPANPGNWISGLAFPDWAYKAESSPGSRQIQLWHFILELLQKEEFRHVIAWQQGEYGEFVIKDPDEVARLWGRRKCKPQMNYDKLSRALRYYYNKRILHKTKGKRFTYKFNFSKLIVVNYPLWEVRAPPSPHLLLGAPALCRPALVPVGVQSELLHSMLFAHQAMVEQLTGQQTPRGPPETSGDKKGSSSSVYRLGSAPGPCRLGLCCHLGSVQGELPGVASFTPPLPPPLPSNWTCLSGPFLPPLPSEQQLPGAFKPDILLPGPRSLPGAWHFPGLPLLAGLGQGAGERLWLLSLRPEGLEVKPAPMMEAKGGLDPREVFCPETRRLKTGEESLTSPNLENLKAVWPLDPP
An outline of the steps:
as §1

The target of assay [17] is T11, ETS2 (Homo sapiens, UniProt P15036 1-469).
T11 sequence: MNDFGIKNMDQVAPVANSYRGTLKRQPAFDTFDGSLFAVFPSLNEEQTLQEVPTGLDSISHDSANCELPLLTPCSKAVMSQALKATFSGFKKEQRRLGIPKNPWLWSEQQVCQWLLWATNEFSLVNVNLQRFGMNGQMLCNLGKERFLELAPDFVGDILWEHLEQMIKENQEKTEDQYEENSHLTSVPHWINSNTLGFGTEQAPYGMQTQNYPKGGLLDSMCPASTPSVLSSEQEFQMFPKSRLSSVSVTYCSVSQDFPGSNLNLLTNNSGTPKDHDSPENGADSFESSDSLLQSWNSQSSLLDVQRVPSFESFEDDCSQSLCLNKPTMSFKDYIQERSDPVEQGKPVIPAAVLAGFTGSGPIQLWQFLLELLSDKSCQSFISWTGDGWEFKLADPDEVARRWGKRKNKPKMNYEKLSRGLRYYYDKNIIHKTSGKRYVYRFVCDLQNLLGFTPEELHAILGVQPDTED
An outline of the steps: as §1

Assay [18] has as its target T12, ELF5 (Homo sapiens, UniProt Q9UKW6-2 1-255).
T12 sequence: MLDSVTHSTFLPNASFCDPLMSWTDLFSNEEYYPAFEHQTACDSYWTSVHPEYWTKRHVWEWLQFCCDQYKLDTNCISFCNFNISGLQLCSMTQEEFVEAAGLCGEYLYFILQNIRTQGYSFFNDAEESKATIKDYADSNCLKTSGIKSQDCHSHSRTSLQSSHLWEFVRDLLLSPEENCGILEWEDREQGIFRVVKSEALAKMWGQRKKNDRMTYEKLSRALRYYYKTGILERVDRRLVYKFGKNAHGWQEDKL
An outline of the steps:
as §1

Assay [19] concerns the target T13, ETV3 (Homo sapiens, UniProt P41162-2 1-143).
T13 sequence: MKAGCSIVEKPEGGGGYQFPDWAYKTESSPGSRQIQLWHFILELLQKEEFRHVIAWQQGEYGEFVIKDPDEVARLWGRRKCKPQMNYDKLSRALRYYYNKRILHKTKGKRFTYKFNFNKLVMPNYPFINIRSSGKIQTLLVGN
An outline of the steps: as §1

Chain of ETV1 (P50549 whole entry): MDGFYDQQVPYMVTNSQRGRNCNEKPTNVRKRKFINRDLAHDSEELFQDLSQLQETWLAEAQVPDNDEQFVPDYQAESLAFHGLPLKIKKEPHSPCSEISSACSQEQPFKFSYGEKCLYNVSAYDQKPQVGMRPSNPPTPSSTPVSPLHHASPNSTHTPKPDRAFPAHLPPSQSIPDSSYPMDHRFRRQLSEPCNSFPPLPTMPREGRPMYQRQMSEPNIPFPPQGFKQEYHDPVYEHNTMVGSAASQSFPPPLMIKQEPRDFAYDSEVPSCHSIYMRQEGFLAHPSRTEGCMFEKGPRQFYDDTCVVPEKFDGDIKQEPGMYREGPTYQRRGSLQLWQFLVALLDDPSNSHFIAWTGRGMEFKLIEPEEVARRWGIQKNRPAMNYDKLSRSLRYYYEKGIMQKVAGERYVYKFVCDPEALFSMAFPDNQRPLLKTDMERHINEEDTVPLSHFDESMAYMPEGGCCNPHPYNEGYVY
Chain of ELF1 (P32519 whole entry): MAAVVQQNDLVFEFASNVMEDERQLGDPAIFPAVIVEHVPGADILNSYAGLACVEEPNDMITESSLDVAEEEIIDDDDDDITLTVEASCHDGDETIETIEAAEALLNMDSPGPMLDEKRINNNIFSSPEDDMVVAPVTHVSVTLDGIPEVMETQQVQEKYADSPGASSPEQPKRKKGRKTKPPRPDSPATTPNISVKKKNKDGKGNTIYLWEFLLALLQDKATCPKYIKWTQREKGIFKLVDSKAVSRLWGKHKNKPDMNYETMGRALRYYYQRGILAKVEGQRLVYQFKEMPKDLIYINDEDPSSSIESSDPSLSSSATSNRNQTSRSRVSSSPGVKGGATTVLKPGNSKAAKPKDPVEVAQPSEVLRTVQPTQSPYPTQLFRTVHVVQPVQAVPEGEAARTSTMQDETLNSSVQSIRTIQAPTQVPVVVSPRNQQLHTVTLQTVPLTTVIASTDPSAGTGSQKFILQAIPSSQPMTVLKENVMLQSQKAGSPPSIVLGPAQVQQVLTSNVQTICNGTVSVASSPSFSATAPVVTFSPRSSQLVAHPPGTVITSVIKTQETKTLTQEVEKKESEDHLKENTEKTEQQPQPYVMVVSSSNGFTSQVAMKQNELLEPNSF
Chain of SPIB (Q01892 whole entry): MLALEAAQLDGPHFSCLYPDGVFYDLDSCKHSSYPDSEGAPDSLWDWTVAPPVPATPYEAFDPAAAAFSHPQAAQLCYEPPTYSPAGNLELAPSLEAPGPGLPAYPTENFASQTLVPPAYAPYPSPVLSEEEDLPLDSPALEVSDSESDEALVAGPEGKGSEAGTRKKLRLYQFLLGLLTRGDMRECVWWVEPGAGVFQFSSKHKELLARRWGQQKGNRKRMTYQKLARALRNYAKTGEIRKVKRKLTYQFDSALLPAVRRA
Chain of ELF4 (Q99607 whole entry): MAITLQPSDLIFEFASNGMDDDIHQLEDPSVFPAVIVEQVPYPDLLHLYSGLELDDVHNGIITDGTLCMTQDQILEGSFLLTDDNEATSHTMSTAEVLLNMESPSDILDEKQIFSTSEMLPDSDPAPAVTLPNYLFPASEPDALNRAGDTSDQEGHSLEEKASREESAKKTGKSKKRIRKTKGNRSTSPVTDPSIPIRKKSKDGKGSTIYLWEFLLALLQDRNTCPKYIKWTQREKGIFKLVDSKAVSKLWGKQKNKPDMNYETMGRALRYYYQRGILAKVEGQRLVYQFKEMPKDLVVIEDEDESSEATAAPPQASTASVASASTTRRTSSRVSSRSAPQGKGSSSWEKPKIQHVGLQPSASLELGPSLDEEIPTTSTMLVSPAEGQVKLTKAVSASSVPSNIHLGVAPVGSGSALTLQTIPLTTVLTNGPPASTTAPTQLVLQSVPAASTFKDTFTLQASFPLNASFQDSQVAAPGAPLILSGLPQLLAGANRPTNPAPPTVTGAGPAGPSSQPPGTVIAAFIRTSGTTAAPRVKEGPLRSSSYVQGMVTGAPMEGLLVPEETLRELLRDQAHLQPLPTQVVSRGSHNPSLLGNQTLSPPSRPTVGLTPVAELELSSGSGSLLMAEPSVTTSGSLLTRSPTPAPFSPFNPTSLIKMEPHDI
Chain of ETV5 (P41161 whole entry): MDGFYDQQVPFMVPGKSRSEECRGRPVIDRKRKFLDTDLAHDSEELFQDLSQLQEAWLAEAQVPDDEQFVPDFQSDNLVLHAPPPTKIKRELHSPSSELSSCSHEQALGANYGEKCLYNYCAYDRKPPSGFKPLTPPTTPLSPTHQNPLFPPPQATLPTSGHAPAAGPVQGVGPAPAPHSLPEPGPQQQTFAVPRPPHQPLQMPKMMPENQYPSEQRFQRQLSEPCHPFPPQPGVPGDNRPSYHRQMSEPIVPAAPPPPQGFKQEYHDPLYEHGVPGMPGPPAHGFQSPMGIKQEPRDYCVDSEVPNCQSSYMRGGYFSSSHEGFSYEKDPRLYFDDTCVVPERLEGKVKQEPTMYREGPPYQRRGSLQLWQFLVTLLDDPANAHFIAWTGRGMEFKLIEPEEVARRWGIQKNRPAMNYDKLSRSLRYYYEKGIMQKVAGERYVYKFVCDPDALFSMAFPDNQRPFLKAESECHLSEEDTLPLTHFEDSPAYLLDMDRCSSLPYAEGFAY

In the case of GCTGCG, the binding signal in [1] was 1.01 fold enrichment (6-mer frequency, TF over GST control); in assay [2], 1.12 fold enrichment (6-mer frequency, TF over GST control); in assay [3], 1.1 fold enrichment (6-mer frequency, TF over GST control); in [4] it was 1.09 fold enrichment (6-mer frequency, TF over GST control); in [5], 1.13 fold enrichment (6-mer frequency, TF over GST control); in assay [6], 1.21 fold enrichment (6-mer frequency, TF over GST control). Moreover, the binding signal in assay [7] was 1.08 fold enrichment (6-mer frequency, TF over GST control); in assay [8] it was 1.08 fold enrichment (6-mer frequency, TF over GST control); in assay [9] it was 1.04 fold enrichment (6-mer frequency, TF over GST control); in assay [10], 1.1 fold enrichment (6-mer frequency, TF over GST control); in assay [11], 1.12 fold enrichment (6-mer frequency, TF over GST control); in assay [12], 1.08 fold enrichment (6-mer frequency, TF over GST control). Further, the binding signal was 1.1 fold enrichment (6-mer frequency, TF over GST control) in assay [13]; 1.16 fold enrichment (6-mer frequency, TF over GST control) in [14]; 1.08 fold enrichment (6-mer frequency, TF over GST control) in assay [15]; 1.13 fold enrichment (6-mer frequency, TF over GST control) in [16]; 1.14 fold enrichment (6-mer frequency, TF over GST control) in [17]; 1.04 fold enrichment (6-mer frequency, TF over GST control) in [18]. The binding signal in [19] was 1.07 fold enrichment (6-mer frequency, TF over GST control).
